Data published in PubChem BioAssay AID493042 (Johns Hopkins Ion Channel Center, 2011).
Results with a measured potency or affinity are listed apart. Active and inactive are the calls of the source.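 The calls were made as follows: active = potentiation or inhibition seen at some tested dose and a dose response curve obtained; inactive = no potentiation or inhibition at any dose, or no curve.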

Target: Potassium voltage-gated channel subfamily KQT member 1 (Homo sapiens) + Potassium voltage-gated channel subfamily E member 1 (Homo sapiens) (UniProt P15382+P51787)
Experiment: KCNQ1/KCNE1 channel current potentiation, dose response, selectivity assay for KCNQ2 activator project, automated patch clamp, CHO cells (AID 493042)
Conditions: series mostly up to 30 µM

Chain of Potassium voltage-gated channel subfamily KQT member 1 (Homo sapiens) + Potassium voltage-gated channel subfamily E member 1 (Homo sapiens) (O88943 whole entry, looked up): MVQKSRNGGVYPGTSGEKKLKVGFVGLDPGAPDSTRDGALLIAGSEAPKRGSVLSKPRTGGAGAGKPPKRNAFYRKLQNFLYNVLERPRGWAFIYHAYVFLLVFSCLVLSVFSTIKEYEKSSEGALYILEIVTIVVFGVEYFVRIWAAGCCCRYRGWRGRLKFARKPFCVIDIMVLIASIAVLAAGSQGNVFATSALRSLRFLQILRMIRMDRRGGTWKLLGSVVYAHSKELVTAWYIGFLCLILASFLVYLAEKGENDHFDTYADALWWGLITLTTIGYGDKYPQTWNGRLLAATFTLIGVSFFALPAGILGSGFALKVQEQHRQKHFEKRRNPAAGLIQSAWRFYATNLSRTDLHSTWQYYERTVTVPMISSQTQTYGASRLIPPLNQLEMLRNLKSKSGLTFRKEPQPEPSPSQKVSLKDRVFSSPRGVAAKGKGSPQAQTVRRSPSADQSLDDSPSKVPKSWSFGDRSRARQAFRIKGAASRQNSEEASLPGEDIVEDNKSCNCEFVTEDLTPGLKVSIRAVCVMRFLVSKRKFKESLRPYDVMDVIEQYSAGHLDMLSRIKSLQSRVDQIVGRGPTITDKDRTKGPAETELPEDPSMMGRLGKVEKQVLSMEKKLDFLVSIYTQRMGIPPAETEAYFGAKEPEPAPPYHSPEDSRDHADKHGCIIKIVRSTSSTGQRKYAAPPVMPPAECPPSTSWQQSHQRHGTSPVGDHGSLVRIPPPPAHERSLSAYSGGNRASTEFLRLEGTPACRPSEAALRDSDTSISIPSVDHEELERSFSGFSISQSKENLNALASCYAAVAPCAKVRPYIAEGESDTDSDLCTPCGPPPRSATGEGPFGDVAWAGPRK
Chain of Potassium voltage-gated channel subfamily KQT member 1 (Homo sapiens) + Potassium voltage-gated channel subfamily E member 1 (Homo sapiens) (P51787 whole entry, looked up): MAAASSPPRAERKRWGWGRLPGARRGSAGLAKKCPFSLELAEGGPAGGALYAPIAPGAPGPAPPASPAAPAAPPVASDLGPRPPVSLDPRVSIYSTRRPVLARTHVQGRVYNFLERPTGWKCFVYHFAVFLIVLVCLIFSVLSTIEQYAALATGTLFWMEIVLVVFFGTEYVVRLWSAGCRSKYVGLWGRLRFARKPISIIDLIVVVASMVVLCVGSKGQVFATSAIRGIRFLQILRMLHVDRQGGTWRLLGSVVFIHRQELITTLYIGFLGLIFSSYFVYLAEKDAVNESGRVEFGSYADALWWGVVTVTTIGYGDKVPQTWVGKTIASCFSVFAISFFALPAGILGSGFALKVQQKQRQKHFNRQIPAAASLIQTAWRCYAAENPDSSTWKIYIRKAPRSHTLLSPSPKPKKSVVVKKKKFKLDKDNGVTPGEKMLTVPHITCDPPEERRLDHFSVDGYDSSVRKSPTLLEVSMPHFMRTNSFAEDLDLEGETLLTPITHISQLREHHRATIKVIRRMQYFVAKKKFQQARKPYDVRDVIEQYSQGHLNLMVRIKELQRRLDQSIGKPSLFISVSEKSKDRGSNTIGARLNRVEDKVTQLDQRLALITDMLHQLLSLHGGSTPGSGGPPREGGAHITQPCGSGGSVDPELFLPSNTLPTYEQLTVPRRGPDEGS

SMILES: Cc1cccc(C)c1NC(=O)C1CC2CCC1C2 (stereo not drawn)
- outcome: inactive

SMILES: CCCCC(=O)Nc1c(C)cc(C)cc1Cl
- outcome: inactive

SMILES: Cc1cc(C)c(NC(=O)CC(C)(C)C)c(Cl)c1
- outcome: inactive
